BAZ2B inh: blocks human BAZ2B; Q9UIF8; AlphaScreen BAZ2B-H3K14Ac peptide displacement; Potency, µM (titrated, usually from 114 µM), usual class: inhibitors; 360,000 tested, 4.4% active; also: nearly all actives have a fitted effect of over 60% in size
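AlphaScreen displacement: compounds (up to 110uM) incubated 30 min at room temperature with a preformed 50 nM BAZ2B/50 nM biotinylated H3K14Ac peptide complex in PBS pH 7.4 with Tween-20. Donor and acceptor beads at 10 ug/mL final added, 20 min light-protected before reading.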
Sfp inh: inhibitors of Bacillus subtilis Sfp phosphopantetheinyl transferase | Potency, µM, actives largely listed as inhibitors | 310,000 tested, 3.5% active | Biochemical Sfp PPTase activity, qHTS;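 also: the enzyme is Sfp with the accession as filed and its product quenches rhodamine fluorescence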
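Step 1, compound plus 15 nM Sfp-PPTase, 15 min, room temperature. Step 2, add rhodamine-CoA (5 uM) and BHQ-2-YbbR (12.5 uM). Step 3, read 525/598 nm fluorescence at 0 and 30 min.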
G9a block: G9a (human) methyltransferase inhibition. Potency, µM (doses to about 102 µM), hits mostly inhibitors. G9a H3K9 monomethylation, AlphaScreen, 2 h. 350,000 tested, 8.8% active; also: nearly all actives have a fitted effect of over 75% in size
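AlphaScreen detection with an anti-monomethyl H3K9 antibody quantified product after a 2 h room-temperature reaction containing 500 nM biotinylated H3K9 peptide, 20 µM SAM and 20 nM enzyme, which had been preincubated 15 min with compound.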
HP1b chromo inh: blocks HP1-beta chromodomain binding to methylated histone tails; AlphaScreen HP1-beta / biotin-H3K9me3 peptide binding; P83916; 390,000 tested, 0.56% active; Potency, µM (doses to about 114 µM), hits mostly inhibitors; also: nearly all actives have a fitted effect of over 70% in size
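Compound inhibition of the preformed complex between 50 nM HP1-beta and 50 nM biotinylated H3K9me3 peptide was read by AlphaScreen. Buffer was PBS pH 7.4 with 0.01% Tween-20. Incubations ran 30 min at room temperature, with 10 ug/mL donor/acceptor beads.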
JMJD2A Tudor: blocks the human JMJD2A Tudor domain; O75164; AlphaScreen JMJD2A-Tudor / H3K4me3 peptide binding; Potency, µM (titrated, usually from 114 µM), usual class: inhibitors; 390,000 tested, 4.4% active; also: nearly all actives have a fitted effect of over 50% in size
PLK1 PBD block: blocks phosphopeptide binding to human PLK1 polo-box domain; Plk1 PBD binding of FITC phosphopeptide, fluorescence polarization; P53350; 360,000 tested, 2.8% active; Potency, µM, hits mostly inhibitors; also: series mostly up to about 57 µM; nearly all actives have a fitted effect of over 65% in size
Each line names hits and unclear results; the compound was inactive in the other large screens. Compounds with a hit are over-represented: about 12% of the library has one in this group of screens. Calls follow the shape of the dose curve; as a rule, active = well fitted curve in the direction sought with a large enough effect; inconclusive = small, poorly fitted or top-dose-only effect, or another doubt; inactive = no such curve, though single readings can be large; an effect the other way counts as inactive or inconclusive.

Cc1ccc2c(c1)c1c3n2CCNC3CCC1 (stereo not given)	BAZ2B inh inconclusive, JMJD2A Tudor inconclusive
CC(=O)Nc1ccc(S(=O)(=O)NCCc2cn3nc(C)c(C)nc3n2)cc1	G9a block 8.91µM
CCOc1ccc(CCNC(=O)Cn2c(=O)c3cccn3c3ccc(F)cc32)cc1OCC	none (no result: Sfp inh, PLK1 PBD block)
O=S(=O)(c1ccccc1)c1cc(O)ccc1O	G9a block 50.1µM
CC(C)(C)c1csc(NC(=O)Cn2cnc3ccccc3c2=O)n1	Sfp inh 20µM, G9a block inconclusive, HP1b chromo inh inconclusive, JMJD2A Tudor inconclusive, PLK1 PBD block 13µM
O=C(Nc1nc2c(s1)CCCC2)Oc1ccccc1	none
COc1ccc(-c2nc(-c3cccc(C)c3)nc(N3CCN(C)CC3)c2C#N)cc1	G9a block 79µM
O=C(CSc1nnc(Nc2ccccc2F)s1)c1cc2ccccc2o1	G9a block 7.9µM, HP1b chromo inh inconclusive
CNCc1cn2cc(Cl)ccc2n1	PLK1 PBD block 27µM
CCn1c2ccccc2c2cc(NC(=O)c3cc(C)on3)ccc21	BAZ2B inh inconclusive
Cc1ccccc1-n1c(-c2ccco2)n[nH]c1=S	G9a block 7.1µM, JMJD2A Tudor 3.2µM
O=C(CN1C(=O)CCC1=O)NNc1ccc2ccccc2c1	G9a block 8.9µM
O=C(O)Cc1ccc(O)c(O)c1	Sfp inh 40µM, G9a block 0.24µM, HP1b chromo inh inconclusive, JMJD2A Tudor 56µM
CCc1cc[n+](C2=C([O-])c3ccccc3C(=O)/C2=N\S(=O)(=O)c2cccs2)cc1	BAZ2B inh inconclusive, G9a block inconclusive, HP1b chromo inh inconclusive, JMJD2A Tudor 79µM, PLK1 PBD block inconclusive
CCN(CC)C(=O)CSc1nc2c(sc(=S)n2-c2ccccc2)c(=O)n1-c1ccccc1OC	none
CCN(CC(=O)NCc1cccs1)C(=O)Cc1ccc(C)c(C)c1	none (no result: BAZ2B inh, Sfp inh, G9a block)
NCCC(=O)NCCc1cnc[nH]1	JMJD2A Tudor inconclusive
CN(Cc1ccc(Cl)cc1Cl)C(=O)C1CSC2(C)CCC(=O)N12 (stereo not given)	none (no result: BAZ2B inh, Sfp inh, G9a block, HP1b chromo inh, JMJD2A Tudor)
O=C1C(Cl)=C(Nc2ccc3cn[nH]c3c2)C(=O)c2ccccc21	BAZ2B inh 8.9µM, Sfp inh 8.9µM, HP1b chromo inh 16µM, JMJD2A Tudor 14µM, PLK1 PBD block 13µM
CCOc1ccccc1CN(CCc1ccc2c(c1)OCO2)Cc1ccccn1	BAZ2B inh 35µM, Sfp inh inconclusive, G9a block 5µM, HP1b chromo inh inconclusive, JMJD2A Tudor 3.2µM
CC(c1ccccc1F)n1cc(C(=O)NCCc2ccco2)nn1 (stereo not given)	G9a block 50.1µM
CCCc1cc(=O)[nH]c(SCc2nc(-c3ccc(OCC)cc3)no2)n1	none (no result: Sfp inh, PLK1 PBD block)
CCN(CC(=O)Nc1cc(Cl)ccc1C)C(=O)C1COc2ccccc2O1 (stereo not given)	none (no result: Sfp inh)
COc1cccc(CNC(=O)c2sc3nc[nH]c(=O)c3c2C)c1	none (no result: Sfp inh, PLK1 PBD block)
CCOc1ccc(NC(=O)C(=O)NCc2ccco2)cc1	none (no result: Sfp inh, PLK1 PBD block)
COc1ccc(S(=O)(=O)N2CCN(Cc3cccc(OC)c3OC)CC2)cc1	none
COc1cc(CNCCc2c[nH]c3ccccc23)ccc1OCc1ccccc1F	BAZ2B inh 35µM, Sfp inh inconclusive, HP1b chromo inh inconclusive, JMJD2A Tudor 40µM
CC(=O)Nc1ccc(NC(=O)c2nc(S(=O)(=O)Cc3ccccc3)ncc2Cl)cc1	PLK1 PBD block 17µM
O=S(=O)(NCc1ccccn1)c1cc(C(F)(F)F)ccc1Cl	G9a block inconclusive
COc1ccccc1NS(=O)(=O)c1cc(NC(=O)c2sccc2C)ccc1N1CCOCC1	none
Cc1nc2c(-c3ccccc3)c(C)[nH]n2c(=O)c1Cc1ccc(C(C)C)cc1	none (no result: Sfp inh, PLK1 PBD block)
Clc1nnc2c3ccccc3ccn12	JMJD2A Tudor inconclusive (no result: BAZ2B inh, Sfp inh, G9a block)
CCN(CC)CCOc1c(Br)ccc2c1sc1nc3n(c(=O)c12)CCC3	G9a block 50µM
O=C(C1CC(=O)N(c2ccc3c(c2)OCCO3)C1)N1CCN(c2ccccc2)CC1 (stereo not given)	BAZ2B inh 50µM, G9a block inconclusive, JMJD2A Tudor inconclusive
Cc1ccc(NC(=S)N(CCCN2CCCC2)Cc2cccn2Cc2ccc(Cl)cc2)cc1C	JMJD2A Tudor 50µM
C/C=C(\C)C(=O)NCCN1C2=NC[C@H](C(C)C)N2C[C@@H]1Cc1ccc(OC)cc1	BAZ2B inh inconclusive
CCOc1ccccc1NC(=O)CN1CCN(Cc2ccccc2)CC1	none
Cc1ccc(C(=O)NN2C(=O)/C(=C/c3cccn3C)SC2=S)cc1	BAZ2B inh 22µM, Sfp inh 20µM, G9a block inconclusive, HP1b chromo inh inconclusive, JMJD2A Tudor inconclusive
NC(=O)c1cccc(-c2ccnc3c2CC(C(=O)NCc2cccc(Cl)c2)O3)c1 (stereo not given)	none (no result: BAZ2B inh, Sfp inh, G9a block, HP1b chromo inh, JMJD2A Tudor)
N/C(=N\OS(=O)(=O)c1ccc(Cl)cc1)c1ccncc1	G9a block 2.5µM
COc1ccc(C(=S)N2CCOCC2)cc1OS(=O)(=O)c1ccccc1[N+](=O)[O-]	G9a block 3.2µM, HP1b chromo inh inconclusive, PLK1 PBD block inconclusive
COC(=O)c1ccc(COc2ccc(CNCc3ccc(Cl)cc3)cc2)cc1	none
O=[N+]([O-])c1ccc(C(c2sc3nc(-c4ccco4)nn3c2O)N2CCN(c3cccc(Cl)c3)CC2)cc1 (stereo not given)	BAZ2B inh inconclusive, G9a block 13µM, JMJD2A Tudor inconclusive (no result: Sfp inh, PLK1 PBD block)
c1ccc(N2CCN(Cc3ccnc4ccccc34)CC2)cc1	BAZ2B inh inconclusive, G9a block 4.5µM, JMJD2A Tudor 56µM
Cn1c2c(c(=O)n(C)c1=O)C(CC(=O)Nc1ccccc1)C(=O)N2 (stereo not given)	none
Clc1ccccc1CN1CCN(/N=C/C=C/c2ccco2)CC1	BAZ2B inh 31.6µM, Sfp inh 56.2µM, HP1b chromo inh inconclusive, JMJD2A Tudor 44.7µM (no result: G9a block)
CC(=O)C(C(C)=O)c1c(Cl)c(O)c(O)c2c(C(=O)c3ccccc3)coc12	BAZ2B inh 45µM, Sfp inh 6.3µM, G9a block inconclusive, HP1b chromo inh inconclusive, JMJD2A Tudor 63µM
COc1cccc(/C=N/n2c(C3CCCCC3)n[nH]c2=S)c1OC	G9a block inconclusive, JMJD2A Tudor inconclusive, PLK1 PBD block inconclusive
O=C1CCCC2=C1C(c1cccc(O)c1)C1=C(N2)c2ccccc2C1=O (stereo not given)	G9a block 32µM
N#CCCn1c(=O)c(-c2ccccc2)nc2cnc(N3CCNCC3)nc21	none (no result: BAZ2B inh, HP1b chromo inh, JMJD2A Tudor, PLK1 PBD block)
O=C(NNC(=S)NC(=O)c1cccnc1)c1ccccc1	G9a block 28µM, JMJD2A Tudor inconclusive
